Measurements: PubChem BioAssay
For part of these data: Measured potencies and affinities stand elsewhere. The list shows a part of the results. The source made the active and inactive calls.

Key:
[1] = biological target: Inward rectifier potassium channel 2 (Mus musculus) (UniProt P35561); test: mouse Kir2.1 channel blockers, retest, confirmation, cell-based, FluxOR thallium flux, duplicate (AID 2032;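 active = Primary-screen hit whose thallium flux fell at least 3 control SD below untreated wells in both duplicates, with normal baseline fluorescence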); details: Kir2.1-expressing cells, FluxOR thallium flux fluorescence, at 10 µM; stronger effect = lower value
[2] = nonspecific thallium flux effects in parental HEK293 cells, confirmation, counter-screen for Kir2.1 inhibitor project, cell-based, FluxOR thallium flux, duplicate, single concentration (AID 2105); details: FluxOR thallium flux fluorescence, at 10 µM; 0% = unstimulated blank wells;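 for FluxOR signal as % of negative control (100 = no effect): percent is based on the flux ratio of peak minus minimum fluorescence over baseline F0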
[3] = nonspecific thallium flux increase in parental CHO-K1, confirmation, counter-screen for KCNQ2 potentiator project, cell-based, FluxOR thallium flux, duplicate (AID 2282;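 active = signal rise of at least 3 SD above the untreated control mean, in both duplicate wells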;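 note: counter screen of KCNQ2 potentiator hits so any rise reflects channel-independent effects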); details: parental CHO-K1 cells, FluxOR thallium flux fluorescence; at 10 µM; stronger effect = higher value; zero = vehicle mean+3SD, 100% = vehicle-minus-blank window
[4] = biological target: Potassium voltage-gated channel subfamily KQT member 1 (Homo sapiens) (UniProt P51787); test: human KCNQ1 channel potentiation off-target, confirmation, selectivity assay for KCNQ2 potentiator project, cell-based, CHO, FluxOR thallium flux (AID 2283;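 active = fluorescence ratio rise of at least 3 SD of vehicle wells above their mean, in both replicate wells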;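 note: 0% = vehicle mean plus 3 SD and 100% = vehicle minus unstimulated blank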); details: CHO KCNQ1 stable, FluxOR thallium flux fluorescence; at 10 µM; stronger effect = higher value; beyond 3SD, as % of vehicle-control signal
[5] = biological target: Potassium voltage-gated channel subfamily KQT member 2 (Rattus norvegicus) (UniProt O88943); test: rat KCNQ2 channel potentiators, confirmation, cell-based, CHO, FluxOR thallium flux, duplicate (AID 2287;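 active = fluorescence ratio rising 3 SD or more over the vehicle control mean in both replicates, plus primary screen hit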;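 note: peak minus minimum thallium fluorescence divided by baseline after K/Tl stimulus; 0% = vehicle mean plus 3 SD and 100% = vehicle minus unstimulated blank difference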); details: CHO-KCNQ2 cells, FluxOR thallium flux fluorescence; at 10 µM; stronger effect = higher value
[6] = biological target: Inward rectifier potassium channel 2 (Mus musculus) (UniProt P35561); test: PubChem AID 2345; details: HEK293 Kir2.1, FluxOR thallium flux fluorescence; at 10 µM; stronger effect = higher value;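 note: 0% = vehicle mean plus 3 SD and 100% = vehicle minus no-stimulus blank window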
[7] = biological target: Potassium voltage-gated channel subfamily KQT member 2 (Rattus norvegicus) (UniProt O88943); test: potentiators of retigabine-insensitive KCNQ2 W236L, mechanism study for KCNQ2 potentiator project, cell-based, rat KCNQ2 W236L, CHO, automated patch clamp (AID 2558;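 active = current increase at least 3 SD of the untreated controls above them in both duplicate recordings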); details: at 25 µM; outcome: automated patch clamp current
[8] = thallium flux activation in parental CHO cells, counter-screen for KCNQ1 potentiator project (AID 493006;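 active = duplicate-averaged activation above buffer control mean plus 5 SD of those controls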;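 for activation: fluorescence ratio of max minus min over baseline after K+ and Tl+ depolarization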); details: parental CHO-K1 cells, FluxOR thallium flux, at 10 µM; stronger effect = higher value
[9] = biological target: Potassium voltage-gated channel subfamily KQT member 1 (Homo sapiens) (UniProt P51787); test: KCNQ1 potassium channel potentiators, confirmation, FluxOR thallium flux, CHO cells, duplicates (AID 493007;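 active = potentiation averaged over duplicate wells exceeding buffer-only control mean by more than 3 SD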;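 note: 0% = buffer-only wells and 100% = R-L3 activator control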); details: KCNQ1 cell line, FluxOR thallium flux fluorescence, at 10 µM; stronger effect = higher value, % of reference activator effect, buffer zero
[10] = biological target: Potassium voltage-gated channel subfamily KQT member 2 (Rattus norvegicus) (UniProt O88943); test: rat KCNQ2 channel potentiation, selectivity assay for KCNQ1 potentiator project, KCNQ2-CHO-K1 cells (AID 493009;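 active = mean duplicate potentiation above the buffer control mean plus 5 SD of buffer wells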;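 note: assay conditions were tuned for KCNQ1 rather than KCNQ2 modulators; signal is max minus min fluorescence divided by baseline after thallium stimulus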); details: FluxOR thallium flux fluorescence, at 10 µM; stronger effect = higher value, scaled: buffer 0, activator control 100
[11] = biological target: Potassium voltage-gated channel subfamily KQT member 1 (Homo sapiens) (UniProt P51787); test: KCNQ1 channel current potentiators, confirmation, orthogonal assay for KCNQ1 potentiator project, IonWorks patch clamp, KCNQ1-CHO cells (AID 493184;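 active = current rise at least 3 SD above the untreated control mean in each of two repeat wells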); details: automated patch clamp current, at 10 µM; stronger effect = higher value
[12] = tested on: TRPC4 beta (transient receptor potential cation channel C4), mouse; test: activators of mouse TRPC4 channel, confirmation, cell-based, Fluo4 calcium, HEK293 TRPC4beta/mu-opioid, duplicates, 10 µM (AID 2426;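 active = fluorescence ratio normalized to control raised more than 50% in primary screen plus both repeat runs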;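 note: percent rise of integrated ratio over buffer wells lacking compound which define 0%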); details: Fluo4 calcium fluorescence, at 10 µM; stronger effect = higher value
[13] = tested on: transient receptor potential cation channel C4 beta (TRPC4), mouse; test: activators of mouse TRPC4 channel, confirmation, cell-based, second round, Fluo4, HEK293 TRPC4beta/mu-opioid, 1 µM (AID 2461;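 active = primary screen active and over 50% activation in each of two duplicate runs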); details: Fluo4 calcium fluorescence, at 1 µM; stronger effect = higher value
[14] = tested on: TRPC4 (transient receptor potential cation channel C4 beta), mouse; test: positive allosteric modulators of mouse TRPC4, confirmation, cell-based, second round, Fluo-4, HEK293 TRPC4beta/mu-opioid, 1 µM (AID 2554;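 active = primary screen hit whose fluorescence ratio, in both repeats, exceeds the weak agonist control mean by 3 SD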); details: DAMGO EC20, Fluo-4 calcium flux, at 1 µM; stronger effect = higher value
[15] = tested on: TRPC4 beta (transient receptor potential cation channel C4), mouse; test: positive allosteric modulators of mouse TRPC4, confirmation, cell-based, Fluo-4, HEK293 TRPC4beta/mu-opioid (AID 2555;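 active = primary screen hit whose calcium fluorescence ratio, in both repeats, exceeds the weak agonist control mean by 3 SD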); details: DAMGO EC20, Fluo-4 calcium flux, at 10 µM; stronger effect = higher value
[16] = biological target: Short transient receptor potential channel 4 (Mus musculus) (UniProt Q9QUQ5); test: inhibitors of mouse TRPC4 channel, confirmation, cell-based, Fluo4, HEK293 TRPC4beta/mu-opioid (AID 2636;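 active = calcium signal cut by more than 3 SD below the full-agonist control yet still positive, in both repeats and the earlier primary screen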); details: DAMGO, Fluo4 calcium flux, at 10 µM; stronger effect = higher value
[17] = biological target: Short transient receptor potential channel 4 (Mus musculus) (UniProt Q9QUQ5); test: inhibitors of mouse TRPC4 channel, confirmation, cell-based, second round, Fluo4, HEK293 TRPC4beta/mu-opioid, 1 µM (AID 2637;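 active = calcium signal ratio cut to more than 3 SD under the fully stimulated control mean yet still positive, in both repeats and the primary screen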); details: Fluo4 calcium flux, DAMGO, at 1 µM; stronger effect = higher value
[18] = biological target: Short transient receptor potential channel 4 (Mus musculus) (UniProt Q9QUQ5); test: mouse TRPC4 channel activators, dose response, cell-based, HEK293 TRPC4/mu-opioid, Fluo-4 calcium (AID 434937;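 active = primary screen activator hit with a dose response curve and TRPC4 channel activation at any tested dose; inactive = no activation, no dose response, or not a primary hit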)
[19] = biological target: Short transient receptor potential channel 4 (Mus musculus) (UniProt Q9QUQ5); test: TRPC4 positive allosteric modulators, dose response, cell-based, HEK293 TRPC4/mu-opioid, Fluo-4 calcium, EC20 DAMGO (AID 434941;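 active = earlier screen potentiator hit that boosts the TRPC4 ion channel at some dose, with a dose response; inactive = no potentiation, no dose response, or not a prior hit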;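 note: calcium entry triggered by an EC20 dose of DAMGO at the co-expressed mu-opioid receptor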)
[20] = biological target: Short transient receptor potential channel 4 (Mus musculus) (UniProt Q9QUQ5); test: mouse TRPC4 channel inhibitors, dose response, cell-based, HEK293 TRPC4/mu-opioid, Fluo-4 calcium (AID 434942;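 active = primary screen inhibitor hit that blocks the TRPC4 channel at some tested dose, yielding a dose curve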)
[21] = biological target: Short transient receptor potential channel 6 (Mus musculus) (UniProt Q61143); test: inhibition of mouse TRPC6 channel, confirmation, selectivity assay for TRPC4 inhibitor project, cell-based, HEK293, membrane potential dye, duplicate (AID 434948;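 active = active in primary screen and both duplicates, each dropping signal beyond three positive-control SD with fluorescence still positive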); details: HEK293 TRPC6, membrane potential dye fluorescence, at 10 µM, stimulated with maximal-effect acetylcholine; stronger effect = higher value
[22] = biological target: Short transient receptor potential channel 6 (Mus musculus) (UniProt Q61143); test: activation of mouse TRPC6 channel, confirmation, selectivity assay for TRPC4 activator project, cell-based, HEK293, membrane potential dye, duplicate (AID 434950;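 active = membrane potential signal rise above negative control mean plus 3 SD in both duplicates, also active in the earlier TRPC4 screen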); details: HEK293 TRPC6, membrane potential fluorescence, at 10 µM; stronger effect = higher value
[23] = biological target: Short transient receptor potential channel 6 (Mus musculus) (UniProt Q61143); test: TRPC6 potentiation by TRPC4 potentiator hits, confirmation, selectivity assay for TRPC4 potentiator project, HEK293 cells, membrane potential dye, duplicate (AID 434952;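 active = compound raising the membrane signal above positive-control mean plus 3 SD in both repeats, and a primary screen hit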); details: HEK293 TRPC6, membrane potential dye fluorescence, at 10 µM, maximal acetylcholine added after compound; stronger effect = higher value
[24] = biological target: Short transient receptor potential channel 4 (Mus musculus) (UniProt Q9QUQ5); test: calcium flux activators in TRPC4/5HT1a cells, counter-screen for TRPC4 activator project, cell-based, second counter screen, HEK293 TRPC4/5HT1a, Fluo-4 (AID 434977;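 active = calcium signal rise above buffer-control mean plus 5 SD in both duplicates, and also a hit in the primary screen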;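 note: plate controls were assay buffer for no effect and maximal serotonin response for full effect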); details: Fluo-4 calcium flux, at 10 µM; stronger effect = higher value
[25] = calcium flux inhibitors in TRPC4/5HT1a cells, confirmation, counter-screen for TRPC4 inhibitor project, cell-based, second counter screen, HEK293 TRPC4/5HT1a, Fluo-4 (AID 434978;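 active = primary screen active whose calcium signal fell more than 3 SD beyond the full-serotonin control mean in both duplicate plates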;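 note: serotonin given first at submaximal then at maximal dose after compound preincubation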); details: Fluo-4 calcium flux, at 10 µM, serotonin added to trigger calcium flux; stronger effect = higher value
[26] = tested on: TRPC4 (mouse), co-expressed with 5HT1a in HEK293; test: calcium flux potentiators in TRPC4/5HT1a cells, confirmation, counter-screen for TRPC4 potentiator project, cell-based, second counter screen, HEK293 TRPC4/5HT1a, Fluo-4 (AID 434979;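 active = signal rise over 3 SD above mean of control wells given weak agonist, in both repeats and first screen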); details: Fluo-4 calcium flux, at 10 µM, serotonin added at its EC20 dose; stronger effect = higher value
[27] = calcium flux activation in mu-opioid HEK293 cells, confirmation, counter-screen for TRPC4 activator project, cell-based, HEK293 mu-opioid receptor line (AID 449723;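 active = hit in primary screen, with calcium signal over 5 SD above buffer well mean in both duplicates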;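 note: counter screen cells carry the mu-opioid receptor alone and lack TRPC4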); details: Fluo-4 calcium fluorescence, at 10 µM; stronger effect = higher value
[28] = calcium flux enhancement in mu-opioid HEK293 cells, confirmation, counter-screen for TRPC4 allosteric potentiator project, cell-based, HEK293 mu-opioid receptor line (AID 449724;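 active = calcium signal rise more than 3 SD above the low-dose agonist control mean, in both duplicate plates and the primary screen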); details: Fluo-4 calcium flux, at 10 µM, compound added before EC20 DAMGO stimulus; stronger effect = higher value
[29] = biological target: Potassium voltage-gated channel subfamily KQT member 1 (Homo sapiens) (UniProt P51787); test: KCNQ1 potassium channel inhibitors, confirmation, cell-based, Tl flux, duplicate (AID 588353;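 active = primary screen active, with duplicate mean exceeding buffer control mean plus 3 SD of buffer wells, cut at about 28% in these data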;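 note: 0% = buffer control ratio and 100% = XE991 inhibitor control ratio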); details: KCNQ1 cell line, FluxOR thallium flux fluorescence; at 10 µM; stronger effect = higher value
[30] = thallium flux effects in parental CHO cells, counter-screen for KCNQ1 inhibitor project, cell-based, Tl flux (AID 588366;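 active = mean of duplicate thallium-flux fluorescence ratios in parental host cells more than 5 SD below the buffer control mean, cut at about 0.38 in these data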;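 note: ratio is peak minus minimum fluorescence divided by baseline fluorescence; actives read low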); details: parental CHO-K1, FluxOR thallium flux fluorescence ratio; at 10 µM; stronger effect = lower value; zero means no signal rise above baseline
[31] = biological target: Potassium voltage-gated channel subfamily KQT member 2 (Rattus norvegicus) (UniProt O88943); test: KCNQ2 channel inhibition, selectivity assay for KCNQ1 inhibitor project, cell-based (AID 651746;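 active = mean percent inhibition of the KCNQ2 thallium signal more than 5 SD above the buffer-only control wells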;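 note: 0% = buffer control wells and 100% = XE-991 inhibitor control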); details: KCNQ2 cells, FluxOR thallium flux fluorescence, at 10 µM; stronger effect = higher value
[32] = biological target: Potassium voltage-gated channel subfamily E member 1 (Homo sapiens) + Potassium voltage-gated channel subfamily KQT member 1 (Homo sapiens) (UniProt P15382+P51787); test: KCNQ1/KCNE1 channel inhibition, selectivity assay for KCNQ1 inhibitor project, CHO-K1 cells, thallium flux, FluxOR (AID 652147;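 active = mean percent inhibition of duplicate wells above the buffer-only control mean plus 3 SD of those controls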); details: FluxOR thallium flux fluorescence, at 10 µM
Potassium voltage-gated channel subfamily E member 1 (Homo sapiens) + Potassium voltage-gated channel subfamily KQT member 1 (Homo sapiens), sequence (P51787 whole entry, looked up): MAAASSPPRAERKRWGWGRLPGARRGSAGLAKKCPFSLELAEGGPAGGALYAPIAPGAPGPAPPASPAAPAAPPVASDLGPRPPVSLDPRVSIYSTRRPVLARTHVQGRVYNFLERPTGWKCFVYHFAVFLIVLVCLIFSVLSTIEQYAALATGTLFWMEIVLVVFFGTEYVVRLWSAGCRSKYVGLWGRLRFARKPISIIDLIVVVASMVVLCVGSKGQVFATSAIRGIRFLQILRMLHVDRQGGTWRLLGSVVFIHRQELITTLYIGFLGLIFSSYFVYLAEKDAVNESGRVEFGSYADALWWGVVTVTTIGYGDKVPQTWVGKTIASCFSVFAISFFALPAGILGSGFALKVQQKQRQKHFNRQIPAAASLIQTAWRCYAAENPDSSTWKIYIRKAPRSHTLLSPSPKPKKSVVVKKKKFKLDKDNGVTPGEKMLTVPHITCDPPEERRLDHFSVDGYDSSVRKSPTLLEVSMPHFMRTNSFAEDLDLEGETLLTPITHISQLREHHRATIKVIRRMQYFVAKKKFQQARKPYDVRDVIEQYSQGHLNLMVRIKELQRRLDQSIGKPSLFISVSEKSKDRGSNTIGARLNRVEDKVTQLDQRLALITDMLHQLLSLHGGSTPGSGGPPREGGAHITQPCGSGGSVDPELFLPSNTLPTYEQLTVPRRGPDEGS

Short transient receptor potential channel 4 (Mus musculus), sequence (Q9QUQ5 whole entry, looked up): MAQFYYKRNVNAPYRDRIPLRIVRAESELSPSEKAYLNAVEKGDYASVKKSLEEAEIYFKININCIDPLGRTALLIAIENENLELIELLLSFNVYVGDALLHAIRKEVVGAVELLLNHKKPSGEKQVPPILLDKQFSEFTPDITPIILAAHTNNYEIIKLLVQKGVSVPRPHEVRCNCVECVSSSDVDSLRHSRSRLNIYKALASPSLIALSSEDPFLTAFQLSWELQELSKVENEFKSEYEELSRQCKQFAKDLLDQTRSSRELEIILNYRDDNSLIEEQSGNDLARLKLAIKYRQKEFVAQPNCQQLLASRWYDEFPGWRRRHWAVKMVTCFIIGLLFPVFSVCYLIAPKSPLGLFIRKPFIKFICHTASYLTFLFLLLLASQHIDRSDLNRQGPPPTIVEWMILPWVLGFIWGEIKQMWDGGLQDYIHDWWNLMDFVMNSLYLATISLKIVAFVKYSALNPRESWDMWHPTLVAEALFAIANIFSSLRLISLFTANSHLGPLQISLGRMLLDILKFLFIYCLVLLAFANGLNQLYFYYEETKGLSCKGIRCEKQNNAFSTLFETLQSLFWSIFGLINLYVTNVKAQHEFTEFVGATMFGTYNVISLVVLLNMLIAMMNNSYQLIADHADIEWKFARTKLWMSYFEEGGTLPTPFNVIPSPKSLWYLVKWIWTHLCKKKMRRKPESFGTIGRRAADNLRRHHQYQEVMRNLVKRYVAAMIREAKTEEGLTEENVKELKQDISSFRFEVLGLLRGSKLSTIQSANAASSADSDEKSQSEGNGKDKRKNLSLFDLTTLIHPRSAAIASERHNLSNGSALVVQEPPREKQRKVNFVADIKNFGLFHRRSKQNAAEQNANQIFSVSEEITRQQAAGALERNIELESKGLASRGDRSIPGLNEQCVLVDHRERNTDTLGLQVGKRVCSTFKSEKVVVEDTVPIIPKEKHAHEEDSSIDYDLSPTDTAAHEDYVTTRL
Potassium voltage-gated channel subfamily KQT member 1 (Homo sapiens), sequence (P51787 whole entry, looked up): as the sequence (P51787 whole entry, looked up) above
Inward rectifier potassium channel 2 (Mus musculus), sequence (P35561 whole entry, looked up): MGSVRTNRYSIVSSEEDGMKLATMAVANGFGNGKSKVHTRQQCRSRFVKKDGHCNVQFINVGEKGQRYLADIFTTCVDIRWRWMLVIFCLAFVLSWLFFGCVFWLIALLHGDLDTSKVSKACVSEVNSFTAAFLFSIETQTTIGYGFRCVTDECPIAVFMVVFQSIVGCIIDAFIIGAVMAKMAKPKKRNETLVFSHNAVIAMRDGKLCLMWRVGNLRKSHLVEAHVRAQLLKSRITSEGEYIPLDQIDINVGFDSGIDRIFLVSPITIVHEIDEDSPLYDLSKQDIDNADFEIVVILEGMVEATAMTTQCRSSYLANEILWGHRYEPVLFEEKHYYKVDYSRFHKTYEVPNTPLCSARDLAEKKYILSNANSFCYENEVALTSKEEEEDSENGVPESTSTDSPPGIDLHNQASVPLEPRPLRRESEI
Short transient receptor potential channel 6 (Mus musculus), sequence (Q61143 whole entry, looked up): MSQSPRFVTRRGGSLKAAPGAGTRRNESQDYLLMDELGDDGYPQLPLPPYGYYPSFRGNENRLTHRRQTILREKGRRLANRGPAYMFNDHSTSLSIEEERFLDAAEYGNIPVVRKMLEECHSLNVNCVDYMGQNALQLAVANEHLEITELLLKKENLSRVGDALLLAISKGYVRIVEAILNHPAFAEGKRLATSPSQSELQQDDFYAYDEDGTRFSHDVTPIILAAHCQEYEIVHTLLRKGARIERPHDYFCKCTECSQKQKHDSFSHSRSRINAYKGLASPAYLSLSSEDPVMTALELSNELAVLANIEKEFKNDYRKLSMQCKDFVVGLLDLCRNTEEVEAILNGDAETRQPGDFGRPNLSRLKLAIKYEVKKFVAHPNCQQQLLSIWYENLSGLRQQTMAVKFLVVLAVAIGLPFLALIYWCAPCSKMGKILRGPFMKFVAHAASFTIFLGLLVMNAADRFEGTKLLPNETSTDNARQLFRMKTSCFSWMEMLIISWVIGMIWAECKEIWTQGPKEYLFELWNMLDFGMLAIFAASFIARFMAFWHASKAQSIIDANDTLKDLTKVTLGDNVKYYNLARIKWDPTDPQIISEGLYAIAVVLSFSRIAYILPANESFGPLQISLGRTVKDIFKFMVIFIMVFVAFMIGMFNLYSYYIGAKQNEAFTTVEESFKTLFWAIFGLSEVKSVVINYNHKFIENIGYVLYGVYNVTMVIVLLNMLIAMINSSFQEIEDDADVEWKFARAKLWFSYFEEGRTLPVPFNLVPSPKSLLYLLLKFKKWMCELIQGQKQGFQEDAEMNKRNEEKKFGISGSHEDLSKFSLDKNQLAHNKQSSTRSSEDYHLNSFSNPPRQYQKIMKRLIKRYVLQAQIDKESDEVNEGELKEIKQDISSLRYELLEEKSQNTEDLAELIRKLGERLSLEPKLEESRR

O=C(NCc1ccc2c(c1)OCO2)c1ccc(Cl)s1
inactive: outcome [1] | outcome [2] | activity over 3SD threshold [6] -17.6% | outcome [7]
active: activity increase over 3SD of controls [3] 5.5% | activation over 3SD threshold [4] 49.7% | potentiation, less the hit threshold [5] 16.7%

N#Cc1c(-c2ccccc2)nc(SCc2cccc(C(F)(F)F)c2)[nH]c1=O
active: FluxOR signal as % of negative control (100 = no effect) [2] 58% | potentiation, less the hit threshold [5] 6%
inactive: outcome [1] | activity increase over 3SD of controls [3] -8.3% | activation over 3SD threshold [4] -15% | activity over 3SD threshold [6] -39.2% | outcome [7]

CC(NC(=O)Nc1ccccc1)c1ccccc1 (stereo unspecified)
inactive: outcome [1] | outcome [2] | activity increase over 3SD of controls [3] -4.7% | activation over 3SD threshold [4] -0.5% | activity over 3SD threshold [6] -35.8% | outcome [7]
active: potentiation, less the hit threshold [5] 22.8%

Cc1cccc(NC(=S)NC(=O)c2ccc(Br)o2)c1
active: FluxOR signal as % of negative control (100 = no effect) [2] 170% | potentiation, less the hit threshold [5] 35.5% | activation [8] 204% | potentiation [9] 72% | potentiation [10] 272%
inactive: outcome [1] | activity increase over 3SD of controls [3] -7% | activation over 3SD threshold [4] -15.7% | activity over 3SD threshold [6] -35.5% | outcome [7] | outcome [11]

CS(=O)(=O)c1sc(C(=O)NC(=S)Nc2ccc(OC(F)(F)F)cc2)c2c1C=CCC2
inactive: outcome [1] | outcome [2] | activity increase over 3SD of controls [3] -1.6% | potentiation, less the hit threshold [5] -3.3% | activity over 3SD threshold [6] -36.7% | outcome [7] | outcome [8] | outcome [11]
active: activation over 3SD threshold [4] 45.7% | potentiation [9] 92% | potentiation [10] 168%

CCc1ccc(-c2nn(-c3ccccc3)cc2CSC(=N)N)cc1
inactive: outcome [2] | outcome [13] | outcome [14] | outcome [15] | outcome [16] | outcome [17] | outcome [18] | outcome [19] | outcome [20] | outcome [21] | outcome [22] | outcome [23] | outcome [25] | outcome [26] | outcome [28] | outcome [32]
active: Tl flux remaining, % of negative control (stronger effect = lower value) [1] 33.5% | activation [12] 125% | activation [24] 43.7% | activation [27] 24.4% | inhibition [29] 126% | fluorescence ratio (Tl flux) [30] 0.302 | inhibition [31] 114%
